Measurements from ChEMBL document CHEMBL3988442, “University of Dundee, Small-Polar-MMV Screening Library” (2021).

Tests used:
[1] = target: T1, Aspartate--tRNA(Asp/Asn) ligase (Mycobacterium tuberculosis (strain ATCC 25618 / H37Rv)) (UniProt P9WFW3); assay: Assay for Asp RNA synthetase-1 from Mycobacterium tuberculosis; type: functional; parameters: scale not given: direction of the effect not stated beside the values; conditions: 30 µM; also: in the data most compounds retested in dose-response had high values
T1 sequence (whole entry): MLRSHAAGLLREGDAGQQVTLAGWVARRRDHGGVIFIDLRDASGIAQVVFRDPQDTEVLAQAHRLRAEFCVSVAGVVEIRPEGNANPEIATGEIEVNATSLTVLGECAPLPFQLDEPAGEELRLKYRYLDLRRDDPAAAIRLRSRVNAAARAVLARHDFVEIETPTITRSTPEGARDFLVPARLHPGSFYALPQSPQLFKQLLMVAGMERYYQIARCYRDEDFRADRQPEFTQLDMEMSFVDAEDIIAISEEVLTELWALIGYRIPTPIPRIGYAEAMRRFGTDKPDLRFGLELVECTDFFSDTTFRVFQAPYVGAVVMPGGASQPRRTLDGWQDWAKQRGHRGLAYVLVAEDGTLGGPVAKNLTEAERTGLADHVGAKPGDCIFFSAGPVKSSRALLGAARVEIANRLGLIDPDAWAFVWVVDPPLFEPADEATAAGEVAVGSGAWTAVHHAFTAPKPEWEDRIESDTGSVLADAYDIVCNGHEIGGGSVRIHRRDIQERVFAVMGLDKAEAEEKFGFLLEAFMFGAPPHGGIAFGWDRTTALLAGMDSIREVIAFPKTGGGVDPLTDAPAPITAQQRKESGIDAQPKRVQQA

[2] = target: Shiga toxin 2 (Escherichia coli O157:H7) (UniProt P09385+P09386); assay: E. coli 0.157:H7 Shiga Toxin SOP - stx2 screening assay; type: functional; parameters: scale not given: direction of the effect not stated beside the values; conditions: 30 µM

| SMILES | Percent Effect [1] [%] | Percent Effect [2] [%] |
| --- | --- | --- |
| Cc1cnc(CN(C)C2CCN(Cc3nc4ccccc4n3C)C2)o1 (configuration not stated) | -5.16 | -27.3 |
| Cc1[nH]nc2ncc(C(=O)N3CCN(CC(C)C)CC3)cc12 | -2.36 | 33.6 |
| COc1cccc(-n2nnc(C(=O)N3CCNC(=O)C3)c2C)c1 | -6.06 | -7.95 |
| CC(=O)c1cccc(NC(=O)Cn2cc(I)cn2)c1 | 6.41 | -55.6 |
| CCN(CC)C(=O)Cn1ccc2cc(NC(=O)C3CC3)ccc21 | -1.5 | -4.48 |
| CCn1cnnc1CNC(=O)c1cc(Cl)ccc1OC | 0.48 | -24.3 |
| Cn1cc(C2CCCN2C(=O)CCCOCc2ccccc2)cn1 (configuration not stated) | -6.77 | -16.1 |
| Cc1ccc(N2CCN(C(=O)COc3nccc(C)n3)CC2)nn1 | -6.35 | -50.4 |
| Cc1cccc(CN2C[C@@H]3CN(C(=O)c4ccsc4)C[C@@H]3C2=O)c1 | 2.59 | -27.2 |
| COC(=O)CCC(=O)N1CCc2[nH]nc(-c3ccc4c(c3)OCO4)c2C1 | -1.06 | -8.22 |
| CN(C)CC(=O)N1Cc2nc(C(=O)NCc3ccncc3)oc2C1 | 4.86 | -45 |
| CNc1oc(-c2cc(S(=O)(=O)N3CCCCCC3)c(C)o2)nc1C#N | 2.56 | -18.8 |
| Cc1cc(C)c2nc(CN3CCCC(c4cc[nH]n4)C3)cc(O)c2c1 (configuration not stated) | 4.05 | 0.0646 |
| Cc1cc(-c2nnn(CCNS(C)(=O)=O)n2)ccc1F | -2.07 | -10.6 |
| COCCC(=O)N1CC2(CCN(Cc3cccc(Cl)c3)CC2)C1 | -1.46 | -17.6 |
| COc1cccc(CNc2nc(O)cc(C3CC(=O)N(C)C3)n2)c1 (configuration not stated) | 4.42 | 12.2 |
| Cc1cn[nH]c1C1CCCCN1C(=O)CCN1CCCCCC1 (configuration not stated) | 8.57 | 28.2 |
| Cc1n[nH]c(C2CN(C(=O)c3ccco3)CCO2)n1 (configuration not stated) | 2.88 | 5.26 |
| Cc1cc(-c2cnc(NC3CCCC3)nc2-c2ccoc2C)on1 | 3.94 | -25.8 |
| Fc1cnc(N2CCC3(COCc4cnc(NCC5CC5)nc43)C2)nc1 (configuration not stated) | 1.39 | 2.48 |
| CC(C)CCN(C)C(=O)c1nc(S(C)(=O)=O)n2ccccc12 | -3.39 | 26.2 |
| CCCn1c(C)c(CC(=O)N(C)CCOC)c2c1CC(C)(C)CC2=O | 1.4 | -6.17 |
| N#Cc1ncn(CCC(=O)Nc2ccc(Cl)cc2F)n1 | 10.4 | -41 |

| SMILES | Percent Effect [1] [%] | Percent Effect [2] [%] |
| --- | --- | --- |
| Cc1nc(N2CCCCC2)ncc1C(=O)N1CC(C)(C)[C@@](C)(O)C1 | 4.7 | 3.19 |
| CC(=O)c1cn(CCC(=O)N[C@H](C(=O)O)C(C)C)c2ccccc12 | -1.95 | -36.7 |
| CCOc1ncccc1NC(=O)c1cc2c(s1)CCC2 | -3.51 | 1.91 |
| CN(c1cccnn1)C1CCN(C(=O)c2ccc3c(c2)COC3)CC1 | -2.64 | 13.1 |
| Cc1cc(C)n(CC2CCCN2C(=O)c2ccc3[nH]nnc3c2)n1 (configuration not stated) | 3.71 | -26.6 |
| Cc1nc(CN2CCOC(c3nc(C(C)C)n[nH]3)C2)oc1C (configuration not stated) | 0.999 | -9.33 |
| COc1ccc(CC(=O)N2CCCC(n3cc(C)cn3)C2)cc1F (configuration not stated) | -0.544 | 12.2 |
| CCC(=O)Nc1nnc(CCCOc2ccccc2)s1 | -2.47 | -12 |
| Cc1cc(NC(=O)CN2CCCC2c2noc(C3CC3)n2)no1 (configuration not stated) | 0.92 | -26.9 |
| CC1CCCN(Cc2coc(-c3cccc(F)c3)n2)C1 (configuration not stated) | -10.1 | 7.24 |
| Cc1occc1CNC(=O)N(CCCO)C1CCc2ccccc21 (configuration not stated) | -3.25 | 8.04 |
| Brc1cc2c(cc1CN1CCC(N3CCCCC3)CC1)OCCO2 | -2.09 | -51.2 |
| CCOCC1CN(S(C)(=O)=O)Cc2cnn(C)c21 (configuration not stated) | -0.204 | -35.8 |
| CS(=O)(=O)NCCCNC(=O)c1cccc(-n2cccc2)c1 | -2.88 | -28.3 |
| Cc1noc(C(C)C)c1C(=O)NS(=O)(=O)c1ccc2c(c1)OCCCO2 | 2.22 | -0.248 |
| O=C1C[C@H]2[C@@H](CCN2C(=O)Cc2cccs2)N1Cc1cccnc1 | -2.94 | -6.22 |
| CCn1ccnc1-c1nc2cc(S(=O)(=O)N3CCCC3)ccc2n1C | -4.2 | -15.7 |
| CCC(C)(NCC(=O)Nc1ccccc1)c1nc(C)cs1 (configuration not stated) | 1.93 | 15.8 |
| Cc1cc(CN2CCN(C(c3ccccc3)c3ccccc3)CC2)no1 | 0.857 | 10.7 |
| O=C(NCCC1=CCCCC1)C1CCCN(c2ccc3nncn3n2)C1 (configuration not stated) | -1.84 | -5.94 |
| CCC1CN(CC(=O)Nc2sccc2C#N)CCO1 (configuration not stated) | -2.46 | 32.6 |
| Cc1noc(Cl)c1CCC(=O)N1CCN(c2ncccn2)CC1 | -3.2 | 36 |
| O=C(NCCOCC(F)(F)F)c1ccc(-c2ccco2)[nH]c1=O | 0.409 | 20.7 |
